Outcome data for 109 compounds are collected here from PubChem BioAssay AID434958 (Southern Research Specialized Biocontainment Screening …, 2010).

Among all 1,200 compounds or so, about 400 (33%) were called active. The rule behind the calls is not given here. The list is a sample of the results. Entries with a potency or affinity are not part of this list.

A short description of this assay: mammalian cell cytotoxicity, dose response, cytotoxicity control (AID 434958).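 Note: cells exposed to compound for 72 hours before readout.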 Particulars: cytotoxicity counter-screen; series mostly up to 40 µM. In general terms: The purpose of a counterscreen is to sort out artefacts and off-target activity.
For the compound `CC1(C)CC(=O)c2cc(C(=O)NCc3ccco3)c(=O)n(-c3ccccc3)c2C1`, the result was inactive.
The value for `CCC1(c2ccc(Cl)cc2)NC(=S)N(c2ccc(C)cc2)N1` (centres undefined) was “inactive”.
Then `CC(=O)NC(=S)Nc1ccc(NC(=O)c2cccnc2Cl)cc1`, with “inactive”.
The value for `CCCCN=C1CC(C)(C)CC(=O)/C1=C(/O)CCC` was “inactive”.
With `CCOC(=O)c1c(C)[nH]c(C(=O)COC(=O)CCC2CCCC2)c1C`, the compound was called inactive.
The value for `CCc1cc2c(=O)oc(-c3ccccc3F)nc2s1` was “inactive”; that for `CCOc1ccc2nc(SC3CC(=O)N(c4cccc(OC)c4)C3=O)sc2c1` (centres undefined) was “inactive”.
The value for `CCCCN1C(=O)c2ccc(C(=O)Nc3cccc(C)c3C)cc2C1=O` was “inactive”; that for `CCOC(=O)c1nc(N2CCN(C(=O)OCC)CC2)c2c3c(sc2n1)CCCC3` was “inactive”; that for `CC(=O)Nc1ccc(C(=O)N(C2=NC(C)CS2)c2ccc(Cl)cc2)cc1` (centres undefined) was “inactive”.
Then `COc1ccc(C2C(C#N)=C(SCC(=O)Nc3ccc(C)cc3)NC3=C2C(=O)CC(C)(C)C3)cc1` (centres undefined), with “inactive”; and `CCCCNC(=O)c1onc(CSc2ccccc2CC)c1C(=O)O`, with “inactive”; and `CCCC(=O)N1CCN(c2ccc(NC(=S)NC(=O)CC)cc2)CC1`, with “inactive”.
For `CCCC(=O)Nc1ccc(NC(=S)NC(=O)c2cccs2)cc1`, the result was inactive.
Then `Cc1ccc(C(=O)OCCN2CCN(c3ncc(C(F)(F)F)cc3Cl)CC2)cc1`, with “inactive”; and `N#Cc1c(-c2cccs2)cc(-c2ccccn2)nc1N`, with “inactive”.
The value for `Cc1cc(C)c2c(N)c(S(=O)c3ccc(C(C)(C)C)cc3)sc2n1` (centres undefined) was “inactive”.
Regarding `CC(=O)c1ccc(OCCCC(=O)OCC(=O)N2CCN(c3ccccc3)CC2)cc1`, the result was inactive.
The value for `Cc1nnc(SCc2cccc(Cl)c2)n(N)c1=O` was “inactive”; that for `Cc1cccc(/C=N\NC(=O)c2csnn2)c1` was “inactive”; that for `O=C(Cc1ccc(Cl)cc1Cl)Nc1ccc(OC(F)F)c(Cl)c1` was “inactive”.
Then `CCOC(=O)Cn1c(C)cc(=O)c2cccc(C)c21`, with “inactive”; and `O=C(Nc1ccccc1Br)c1cccc2ccccc12`, with “inactive”.
Then `Cc1ccn2c(CNCCn3nc(C)cc3C)c(C(=O)N3CCCCCC3)nc2c1`, with “inactive”.
Turning to `COc1ccc(C(=O)NC(=S)NC(C)(C)C)cc1Br`, the call was inactive.
As to `COc1ccc(C2(CNC(=O)c3cc([N+](=O)[O-])cc([N+](=O)[O-])c3)CCCC2)cc1OC`, the result was inactive.
The value for `CN1C2CCC1CC(OC(=O)c1ccc([N+](=O)[O-])cc1)C2` (centres undefined) was “inactive”.
`CCC(=O)c1ccc(OCc2ccc(C(=O)OC)cc2)c(OC)c1`: the compound was called inactive.
Then `O=C(COC(=O)Cc1ccc(S(=O)(=O)N2CCCCC2)s1)Nc1ccc2c(c1)OCO2`, with “inactive”.
As to `CC(=O)Nc1ccc(SCC(=O)c2cc(C)n(CC(F)(F)F)c2C)cc1`, the compound was classed as inactive.
For `CCOC(=O)Cn1c(=NC(=O)C2CC2)sc2c(C)cc(C)cc21`, the compound was called inactive.
Then `O=C(COc1ccccc1[N+](=O)[O-])N(Cc1cccc(Br)c1)C1CCS(=O)(=O)C1` (centres undefined), with “inactive”; and `O=C(OCC(=O)N(Cc1ccccc1)C1CCS(=O)(=O)C1)c1cc2c(s1)CCCC2` (centres undefined), with “inactive”; and `Cc1ccc(C(=O)NCC2(c3ccccc3)CCCC2)cc1`, with “inactive”.
Then `COCCNC(C(=O)Nc1ccc(C)cc1[N+](=O)[O-])c1ccccc1` (centres undefined), with “inactive”; and `CC(NC(=O)CSc1nc2ccccc2c(=O)[nH]1)c1ccccc1` (centres undefined), with “inactive”.
The value for `CCOC(=O)COc1nc(-c2ccc(Cl)cc2)cc(-c2ccco2)c1C#N` was “inactive”; that for `CN(c1ccc(OCC(=O)OCC(=O)c2c(N)n(C)c(=O)n(C)c2=O)cc1)S(=O)(=O)c1ccc2ccccc2c1` was “inactive”.
In the case of `CC1(C)CC(CCNC(=O)CCl)(c2ccccc2)CCO1` (centres undefined), the compound was called inactive.
The value for `Cn1ccnc1C(=O)Cc1ccc([N+](=O)[O-])cc1` was “inactive”; that for `CCOC(=O)c1sc(NC(=O)CSc2n[nH]c(CC(C)C)n2)nc1C` was “inactive”.
The value for `CCOC(=O)c1c(NC(=O)C(=O)N/N=C/c2ccccc2OC)sc2c1CCCCC2` was “inactive”; that for `Cc1ccccc1C(=O)NC(=S)Nc1sc2c(c1C#N)CCC(C)C2` (centres undefined) was “inactive”; that for `Cc1cc(C(=O)CSc2nnnn2-c2ccccc2)c(C)n1-c1ccc2c(c1)OCO2` was “inactive”.
Then `O=C(Nc1nc(-c2ccc(F)c(F)c2)cs1)c1cnccn1`, with “inactive”; and `COc1c(NC(C)=O)c2ccccc2c2ccccc12`, with “inactive”; and `COc1ccc2nc(SCc3cccc(C)c3)nc(C)c2c1`, with “inactive”.
For the compound `NC(=S)N/N=C/c1cccc(/C=N/NC(N)=S)c1`, the result was inactive.
For `O=C(Cn1c(=O)c2cccn2c2ccccc21)NCCc1ccc(Cl)cc1`, the compound was called inactive.
Then `Cc1ccc(-n2ncc3c(=O)n(CC#N)cnc32)cc1C`, with “inactive”; and `COc1ccc(C2CC(c3c(-c4ccccc4)c4cc(Cl)ccc4[nH]c3=O)=NN2S(C)(=O)=O)cc1` (centres undefined), with “inactive”.
The value for `CC(=O)c1sc(N/N=C\c2ccc(N(C)C)cc2)nc1C` was “inactive”; that for `CC(C)c1ccc(/C=C/C(=O)NC2CCCCC2)cc1` was “inactive”.
Regarding `CN(C)/N=C/c1ccc(/C=N/NC(N)=S)o1`, the outcome was inactive.
The value for `O=C(N/N=C/c1cccc(Br)c1)c1ccc(Cn2cc(Br)cn2)o1` was “inactive”; that for `O=C1OC(c2ccco2)=N/C1=C\c1ccc(-c2cccc(C(F)(F)F)c2)o1` was “inactive”; that for `CC1(C)C2CC=C(/C=N/NC(=O)c3ccccc3O)C1C2` (centres undefined) was “inactive”.
Turning to `CC1=NN(c2ccccc2)C(=O)/C1=C/c1c(O)[nH]c(=S)[nH]c1=O`, the outcome was inactive.
Consider `Cc1cc(N2CCN(c3ccccc3)CC2)nc2ccccc12`, for which the call was inactive.
In the case of `COc1ccc(NC(=O)C(Cc2ccccc2)n2cccc2)c(OC)c1` (centres undefined), the call was inactive.
Then `CCCN1C(=O)c2ccc(C(=O)Nc3cc(C)on3)cc2C1=O`, with “inactive”.
The value for `COc1ccc(OC)c(NC(=O)CSC2=C(C#N)C(c3ccco3)C3=C(CCCC3=O)N2)c1` (centres undefined) was “inactive”.
The value for `CC(=O)c1ccc(-n2c(C)ccc2-c2ccccc2)cc1` was “inactive”; that for `COc1cc(NC(=S)NC(=O)c2cccs2)ccc1NC(=O)C(C)C` was “inactive”; that for `Cc1ccc(/C=C/C(=O)OCC(=O)NC(C)c2ccccc2)o1` (centres undefined) was “inactive”.
As for `CCOC(=O)N1CCC(N2CCN(S(=O)(=O)c3ccc(Cl)cc3)CC2)CC1`, the compound was called inactive.
`COc1ccc(-c2csc(Nc3ccc(C)cn3)n2)cc1OC`: the result was inactive.
Then `Cc1ccccc1OCC(=O)Nc1ccccc1-c1ccccc1`, with “inactive”; and `Cc1nnnn1/C(=C\c1ccccc1)C(=O)OCC(=O)Nc1ccc(Cl)cc1F`, with “inactive”.
The value for `c1ccc(-c2noc(-c3cccc4ccccc34)n2)cc1` was “inactive”; that for `O=C(CC(=O)c1ccccc1)Nc1ccc2c(c1)OCCO2` was “inactive”.
Then `Cc1ccc(CC(=O)Nc2nc3ccccc3[nH]2)cc1C`, with “inactive”; and `O=C(Cc1ccccc1Cl)Nc1nc2ccccc2[nH]1`, with “inactive”; and `COc1ccc2sc(-c3ccc(N(C)C)cc3)c(C#CC(C)(C)O)c2c1`, with “inactive”.
In the case of `CSc1nnc(C)c(/C=C/Nc2ccc(Cl)cc2)n1`, the compound was called inactive.
The value for `Cn1cc(C(=O)N/N=C/C(Br)=C\c2ccccc2)ccc1=O` was “inactive”; that for `CCOc1cc(C(=O)N2CCC(CC3CC(c4ccccc4)=NO3)(C(=O)NCc3ccc(OC)cc3)CC2)cc(OCC)c1OCC` (centres undefined) was “inactive”; that for `CC/C(=N\NC(=S)NC(C)C)c1ccc(OC)c(OC)c1` was “inactive”.
The value for `c1ccc(-n2c3ccccc3c3ccccc32)cc1` was “inactive”; that for `C/C(=N\NC(=O)c1cccc(Cl)c1)c1cccc(NC(=O)C(C)C)c1` was “inactive”.
Then `CSc1cccc(NC(=O)c2ccc(Cl)nc2)c1`, with “inactive”.
For `O=C(N[C@@H](Cc1ccccc1)C(=O)CCl)OCc1ccccc1`, the outcome was inactive.
The value for `CC(C)C[C@H](NC(=O)c1nc[nH]c1C(=O)N1CCN(C(=O)OC(C)(C)C)CC1)C(=O)OCc1ccccc1` was “inactive”; that for `O=C1CC(Nc2ccc(N3CCOCC3)cc2)C(=O)N1C1CCCCC1` (centres undefined) was “inactive”; that for `O=C(O)CCN1C(=O)/C(=C/c2ccc(-c3nc4ccccc4s3)o2)SC1=S` was “inactive”.
The value for `COc1ccc(-c2cc3nc(C)cc(N4CC(C)CC(C)C4)n3n2)cc1` (centres undefined) was “inactive”.
As to `C/C(CC(=O)Nc1c(C)cc(C)cc1C)=N\NC(=O)c1cnccn1`, the compound was classed as inactive.
With `O=C(OCC(=O)N1CCc2ccccc21)c1ccc(Cl)nc1`, the compound was called inactive.
The value for `Cc1cc(NC(=O)CCS(=O)(=O)c2nc(-c3ccccc3)cc(C(F)(F)F)n2)no1` was “inactive”.
Then `CC/C(=N\NC(=O)c1ccc(N(C)C)cc1)c1ccccc1`, with “inactive”; and `O=C(COn1nnc2ccc(Cl)cc21)NC12CC3CC(CC(C3)C1)C2`, with “inactive”.
`CCc1ccc(NC(=O)C2C3/C=C\CCCCC32)cc1` (centres undefined): the compound was classed as inactive.
Then `CCOC(=O)/C=C/c1ccc2c(c1)S(=O)(=O)N(Cc1ccc(OC)cc1)[C@H]2CC(=O)OCC`, with “inactive”; and `O=C(COC(=O)C1=COCCO1)Nc1ccc2c(c1)OCO2`, with “inactive”; and `CCOC(=O)c1c(C)[nH]c(N=Nc2ccccc2Cl)c1C`, with “inactive”.
The value for `COCCCNCCOCCOc1ccc(C)cc1Br` was “inactive”.
The value for `COc1cccc(NC(=S)Nc2cc(C)cc(C)n2)c1` was “inactive”; that for `O=C(O)c1cc(-c2ccco2)nc2ccc(Br)cc12` was “inactive”; that for `CN(C)S(=O)(=O)n1cc(/C=C(\NC(=O)c2ccccc2)C(=O)NCCN2CCOCC2)c2ccccc21` was “inactive”.
With `CCOC(=O)c1ccc(N2CN(CCc3ccccc3)CNC2=S)cc1`, the compound was called inactive.
Then `CC(C)(C)c1nnc2sc(SCC(=O)c3cccs3)nn2c1=O`, with “inactive”; and `CNC(=O)COC(=O)c1ccccc1NC(=O)c1ccco1`, with “inactive”; and `CCCn1nc(NC(=O)c2ccco2)c2cc3cc(C)ccc3nc21`, with “inactive”.
Then `COc1ccc(NC(=O)CCc2ccccc2)cc1NC(=O)c1ccco1`, with “inactive”.
As for `C=CCOc1ccc(C2N3CC4(C)CN2CC(CCC)(C3)C4=O)cc1` (centres undefined), the compound was called inactive.
Regarding `CC(C(=O)Nc1nc2ccccc2[nH]1)N1C(=O)C2CC=CCC2C1=O` (centres undefined), the result was inactive.
For the compound `CCC(=O)NC(=S)Nc1ccc(-c2nc3ccccc3s2)cc1`, the call was inactive.
Then `CCOc1ccc(S(=O)(=O)n2nnc3ccccc32)cc1C(C)C`, with “inactive”; and `COC(=O)c1c(-c2ccc(OC)cc2)oc2ccc(-c3cc(OC)c(OC)c(OC)c3)cc12`, with “inactive”.
